Screening results as filed in PubChem.
Gli-Sufu block – Gli-Sufu pathway antagonism | inhibition, % at 5 µM | hit rate 0.74% among 340,000 | Sufu-KO-LIGHT fibroblasts, Gli luciferase reporter luminescence | AID 588413;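 active = inhibition above about 55%, limit read from the data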;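 note: 0% = DMSO-treated cells and 100% = wells with medium but no cells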
COUP-TFII inh – blocks human COUP-TFII nuclear receptor | HEK293T NGFI-A luciferase reporter, luminescence | inhibition, % at 8.6 µM | hit rate 0.7% among 370,000;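 active = inhibition above a per-plate cutoff, mean inhibition of test wells between control levels plus 3 SD, cut at about 38% in these data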;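 note: cells cotransfected with COUP-TFII expression vector driving the NGFI-A reporter; 0% = median of COUP-TF2 test wells and 100% = reporter-only cells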
Target sequence (P24468 whole entry, looked up): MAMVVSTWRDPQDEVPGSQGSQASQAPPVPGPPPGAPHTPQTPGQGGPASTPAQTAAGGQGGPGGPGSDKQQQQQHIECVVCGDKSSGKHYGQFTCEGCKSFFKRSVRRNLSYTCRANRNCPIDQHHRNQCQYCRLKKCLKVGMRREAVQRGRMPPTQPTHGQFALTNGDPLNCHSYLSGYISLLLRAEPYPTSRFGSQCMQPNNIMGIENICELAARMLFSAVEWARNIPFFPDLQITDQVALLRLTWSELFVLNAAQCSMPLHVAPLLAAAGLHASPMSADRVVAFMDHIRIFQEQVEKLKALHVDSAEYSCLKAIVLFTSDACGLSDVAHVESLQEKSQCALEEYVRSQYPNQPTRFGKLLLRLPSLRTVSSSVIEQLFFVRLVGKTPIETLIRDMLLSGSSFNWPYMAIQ
NCOA2 inhibitor – human SRC2 (NCOA2) inhibition | HEK293 GAL4-SRC2 luciferase reporter, luminescence | inhibition, % at 9 µM | hit rate 0.17% among 370,000;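 active = inhibition above the mean inhibition of all tested compounds plus 3 SD, set per campaign, cut at about 52% in these data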;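 note: 0% = DMSO treated cells and 100% = cells given Gossypol at 36 µM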
SRC1 inh – inhibitors of human steroid receptor coactivator 1 (SRC1); Q15788; HEK293 GAL4-SRC1 luciferase reporter, luminescence; inhibition, % at 3.6 µM; hit rate 0.12% among 360,000;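 active = inhibition above the campaign mean plus 3 SD, with each screening campaign given its own cutoff, cut at about 60% in these data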;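 note: 0% = DMSO treated cells and 100% = gossypol at 36 µM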
LRH-1 inv ag – suppresses constitutive activity of human LRH-1. O00482. HEK293T StAR-luciferase reporter, LRH-1 transfected, 24 h. inhibition, % at 3.6 µM. hit rate 0.13% among 360,000. AID 602396;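 active = inhibition above the mean inhibition of all tested compounds plus 3 SD, cut at about 73% in these data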;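 note: 0% = DMSO wells and 100% = reporter-only cells lacking LRH-1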
NCOA3 inh – inhibits human SRC3 coactivator | HEK293 GAL4-SRC3 luciferase reporter, luminescence | AID 588352 | hit rate 0.17% among 360,000 | inhibition, % at 3.6 µM;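 active = inhibition above a per-campaign cutoff, the mean of all compounds plus 3 SD, cut at about 60% in these data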;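 note: 0% = DMSO-treated cells and 100% = gossypol-treated cells at 36 µM; higher means less SRC3-driven luciferase light from the GAL4 reporter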
Gal4-VP16 ctr – inhibits VP16 reporter, flagging COUP-TFII antagonist hits; hit rate 25% among 2,500; inhibition, % at 8.5 µM; shares compounds with COUP-TFII inh; HEK293 Gal4-VP16 luciferase reporter, luminescence; AID 687007; in the data active = inhibition above about 13%
COUP-TFII conf – confirmation of human COUP-TFII (NR2F2) inhibitors; shares compounds with COUP-TFII inh; HEK293 NGFI-A luciferase reporter, luminescence; inhibition, % at 8.5 µM; hit rate 45% among 2,500; AID 687008;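 active = mean inhibition over three repeats above a set limit taken from the earlier primary screen, cut at about 38% in these data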;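 note: 100% = cells given the luciferase reporter alone without the COUP-TF2 vector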
Active calls of the source: *; / = no result shown. Only some compounds are listed: those with a hit (about 1.3% of all), similar ones and a draw of the others.

SMILES	Gli-Sufu block	COUP-TFII inh	NCOA2 inhibitor	SRC1 inh	LRH-1 inv ag	NCOA3 inh	Gal4-VP16 ctr	COUP-TFII conf
O=C(Nc1ccc(Cl)cc1)c1csc(COCCO)n1	/	4	-5	-34	-54	-61	/	/
O=C(Nc1ccccc1)c1cccc(C(=O)Nc2ccccc2)n1	32	3	27	2	16	-1	/	/
Cn1c(N)c(C(=O)COC(=O)c2ccc(F)cc2Cl)c(=O)n(C)c1=O	-2	-7	-5	-9	7	0	/	/
CCCCCCCCN1C(=O)[C@@H](CC(=O)NCc2ccccc2)C[C@@]2(C(=O)OC)C1=C[C@H](C(C)C)O[C@@H]2C1CC1	/	12	14	/	/	/	/	/
N#Cc1ccc(/C=C2\CC3(OC(=O)C4CCCC4)CCCN2C3)cc1 (centres undefined)	/	9	-20	/	/	/	/	/
CC(Sc1nnc2c(n1)[nH]c1ccccc12)C(=O)N(C)C1CCCCC1 (centres undefined)	51	44*	31	2	4	1	2	34
Cc1c(/C(O)=C2\C(=O)C(=O)N(CCCN(C)C)C2c2ccccc2)cnn1-c1ccccc1 (centres undefined)	9	51*	33	25	30	28	1	10
Cc1ccc(NC(=O)Nc2ccc3c(c2)[C@]2(CC(=O)N(CC(C)C)C2c2ccccc2)C(=O)N3C)cc1Cl (some centres undefined)	/	3	5	/	/	/	/	/
COc1cccc(CCN2CCC(CNS(=O)(=O)c3cc(-c4cc(C)no4)ccc3C)CC2)c1	46	41*	24	-12	9	27	0	26
COc1cc(NC(=O)CSc2ncnc3c2cnn3Cc2ccccc2)cc(OC)c1	4	-5	30	-9	-4	-1	/	/
O=C(Cc1nnc(NC(=O)c2ccccc2)s1)N/N=C\c1ccc(O)c(O)c1	5	18	-22	7	4	-3	/	/
COc1ccc(-c2csc(NC(=O)Cc3ccccc3F)n2)cc1OC	36	49*	-6	9	6	0	-14	2
CN(C)C(CNc1ncnc2sccc12)c1ccccc1 (centres undefined)	13	-36	-4	11	-4	3	/	/
C=CCN1C(=O)S/C(=C/c2ccc(Sc3nc4ccccc4[nH]3)o2)C1=O	26	46*	10	3	14	17	-12	11
CC1OC2CC(=O)OC2C2=C1C(=O)c1c(O)cccc1C2=O (centres undefined)	/	107*	95*	91*	104*	96*	97*	110*
CCOc1ccc(-c2cc(CCCC(=O)NCc3ccc(C)cc3)no2)cc1	11	44*	65*	13	33	7	32*	11
CCCCCCCC/C=C\CCCCCCCC(=O)NCCc1ccc(O)c(O)c1	57*	59*	48	60	78*	62*	0	11
N#Cc1ccccc1N1CCN(C(=O)C2CCN(c3ncnc4c3sc3cccc(F)c34)CC2)CC1	/	58*	13	/	/	/	-8	28
O=C(/C=C(\Nc1cc(Cl)c(Cl)c(Cl)c1)c1ccccc1)c1ccccc1	/	6	-12	/	/	/	/	/
CCn1cc(/C=C/c2cc[n+](C)cc2)c2ccccc21	58*	42*	-31	38	42	33	9	20
Cn1c(SCC(=O)NCCc2ccccc2)ncc(C(=O)Nc2ccccc2)c1=O	8	54*	14	2	28	8	4	1
COC(=O)C1CCCCN1C(=O)c1cc(COc2cccc3cnccc23)on1 (centres undefined)	/	61*	25	26	25	28	0	59*
O=C(NCc1cccnc1)c1ccc(COc2ccc(Cl)cc2)cc1	24	66*	14	-12	7	18	-17	4
COc1cccc(CCN2CCC(CNS(=O)(=O)c3cc(-c4cc(C)no4)ccc3OC)CC2)c1	42	37*	14	-8	6	27	-11	8
O=C(C1CCN(c2ncnc3c2nc2n3CCCCC2)CC1)N1CCN(c2cccc(Cl)c2)CC1	56*	50*	23	16	12	25	0	23
SMILES	Gli-Sufu block	COUP-TFII inh	NCOA2 inhibitor	SRC1 inh	LRH-1 inv ag	NCOA3 inh	Gal4-VP16 ctr	COUP-TFII conf
Cc1cc(C(=O)NC2CCCc3c2cnn3-c2ccc(C)c(C)c2)n(C)n1 (centres undefined)	81*	66*	-9	8	51	42	2	69*
CCN(CC)C(=O)CN1C(=O)C2CCCCN2C(=O)c2ccccc21 (centres undefined)	/	-2	6	/	/	/	/	/
CC(=O)Oc1ccc2c(c1)OC(c1ccccc1)CC21CC(C)(C)NC(=S)N1 (centres undefined)	9	3	-18	17	14	6	/	/
CCCCCc1ccc(NC(=O)OCCN2C(=O)CCC23CCC(c2ccccc2)CC3)cc1 (centres undefined)	/	4	14	/	/	/	/	/
O=C(Nc1ccc(F)cc1)c1ccc(CN2CCc3ccccc3C2)cc1	1	45*	19	20	15	-2	-41	34
S=C(NCC1(c2ccccc2)CCCC1)Nc1ccccc1	10	42*	12	-7	14	18	4	8
NC(=S)NNc1ccnc2cc(Cl)ccc12	5	-6	-2	2	16	11	/	/
CC(C)(C)c1ccc(-c2cc(-c3ccccc3O)[nH]n2)cc1	32	37*	14	28	15	32	2	51*
C/C(=N\NC(N)=S)C1C2C3CC4C5CC(C42)C1C53 (centres undefined)	37	57*	31	21	29	39	11	43*
COCCn1c(C)cc(C(=O)COC(=O)c2cccc(O)c2)c1C	43	72*	52	54	-19	60	64*	87*
COc1cc2ccccc2cc1C(=O)O	-3	1	-38	1	-5	9	/	/
Cc1nn(-c2ccccc2)c(C)c1C(=O)OC(C)C(=O)NC1CCCCC1C (centres undefined)	5	39*	11	10	21	14	1	21
Cc1nc(SCc2cccc(C(=O)O)c2)nc2c1CCCC2	-5	52*	53*	-48	-43	-47	23*	4
COc1cc(-c2cnc3c(NC(C)=O)cc(-c4ccc(N5CCN(C)CC5)cc4)cn23)cc(OC)c1OC	/	41*	13	27	-18	14	-15	9
CCOc1ccc(-n2c(SCC(=O)Nc3cccc4ccccc34)nnc2-c2ccco2)cc1	/	13	-30	/	/	/	/	/
COc1cccc(CNC(=O)[C@H]2CCCN2C(=O)[C@H]2CCCN2C(=O)c2cccc(Cl)c2)c1	/	-1	18	/	/	/	/	/
O=C(c1cccs1)N1CC[C@H]2[C@H](CCCN2Cc2ccc(F)cc2)C1	/	-13	-5	/	/	/	/	/
